Results published in ChEMBL document CHEMBL3988442, “University of Dundee, Small-Polar-MMV Screening Library” (2021).
For part of these data: Potency and affinity values are given separately.

Columns and labels:
Parameters in all cases: scale not given: direction of the effect not stated beside the values
[1] = biological target: Protein translocase subunit SecA (Escherichia coli (strain K12)) (UniProt P10408); experiment: Assay to Identify E. coli SecA ATPase Inhibitors; type: functional; details: 30 µM
[2] = biological target: T1, Ubiquitin-activating enzyme e1, putative (Leishmania donovani (strain BPK282A1)) (UniProt E9BSI1); experiment: Leishmania donovani Ubiquitin Activating Enzyme (LdE1); type: functional; details: 30 µM
T1 sequence (whole entry): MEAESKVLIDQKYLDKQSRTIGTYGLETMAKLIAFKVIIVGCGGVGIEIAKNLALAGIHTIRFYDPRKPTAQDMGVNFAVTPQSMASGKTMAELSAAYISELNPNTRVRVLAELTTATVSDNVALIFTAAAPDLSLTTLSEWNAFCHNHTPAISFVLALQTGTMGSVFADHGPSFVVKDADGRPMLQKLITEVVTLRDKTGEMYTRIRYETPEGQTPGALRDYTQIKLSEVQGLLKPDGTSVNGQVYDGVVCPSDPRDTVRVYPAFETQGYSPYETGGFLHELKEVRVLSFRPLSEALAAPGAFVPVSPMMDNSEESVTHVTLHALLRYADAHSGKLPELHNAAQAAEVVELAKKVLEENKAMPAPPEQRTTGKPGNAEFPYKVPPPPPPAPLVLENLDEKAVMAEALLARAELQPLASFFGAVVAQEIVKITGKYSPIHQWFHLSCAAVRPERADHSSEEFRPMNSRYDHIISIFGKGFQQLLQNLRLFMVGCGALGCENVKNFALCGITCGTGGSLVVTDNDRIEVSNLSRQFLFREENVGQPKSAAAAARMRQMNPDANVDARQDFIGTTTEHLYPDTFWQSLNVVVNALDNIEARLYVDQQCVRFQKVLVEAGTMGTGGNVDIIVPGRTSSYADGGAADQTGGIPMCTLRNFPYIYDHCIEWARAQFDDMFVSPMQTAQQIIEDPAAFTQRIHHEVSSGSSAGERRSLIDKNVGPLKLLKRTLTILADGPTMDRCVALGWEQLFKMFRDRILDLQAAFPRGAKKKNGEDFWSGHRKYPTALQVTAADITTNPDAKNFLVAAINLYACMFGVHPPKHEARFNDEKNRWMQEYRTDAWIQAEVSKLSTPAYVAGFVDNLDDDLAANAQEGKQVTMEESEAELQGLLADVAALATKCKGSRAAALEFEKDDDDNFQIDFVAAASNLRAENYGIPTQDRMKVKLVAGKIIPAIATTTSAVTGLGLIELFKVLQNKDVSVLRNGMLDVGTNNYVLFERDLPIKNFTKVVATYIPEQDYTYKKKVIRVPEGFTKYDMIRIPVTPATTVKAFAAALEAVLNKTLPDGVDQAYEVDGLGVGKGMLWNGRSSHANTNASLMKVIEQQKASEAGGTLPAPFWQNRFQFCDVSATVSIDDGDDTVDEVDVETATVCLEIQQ

[3] = biological target: T2, Aspartate--tRNA(Asp/Asn) ligase (Mycobacterium tuberculosis (strain ATCC 25618 / H37Rv)) (UniProt P9WFW3); experiment: Assay for Asp RNA synthetase-1 from Mycobacterium tuberculosis; type: functional; details: 30 µM; also: in the data most compounds retested in dose-response had high values
T2 sequence (whole entry): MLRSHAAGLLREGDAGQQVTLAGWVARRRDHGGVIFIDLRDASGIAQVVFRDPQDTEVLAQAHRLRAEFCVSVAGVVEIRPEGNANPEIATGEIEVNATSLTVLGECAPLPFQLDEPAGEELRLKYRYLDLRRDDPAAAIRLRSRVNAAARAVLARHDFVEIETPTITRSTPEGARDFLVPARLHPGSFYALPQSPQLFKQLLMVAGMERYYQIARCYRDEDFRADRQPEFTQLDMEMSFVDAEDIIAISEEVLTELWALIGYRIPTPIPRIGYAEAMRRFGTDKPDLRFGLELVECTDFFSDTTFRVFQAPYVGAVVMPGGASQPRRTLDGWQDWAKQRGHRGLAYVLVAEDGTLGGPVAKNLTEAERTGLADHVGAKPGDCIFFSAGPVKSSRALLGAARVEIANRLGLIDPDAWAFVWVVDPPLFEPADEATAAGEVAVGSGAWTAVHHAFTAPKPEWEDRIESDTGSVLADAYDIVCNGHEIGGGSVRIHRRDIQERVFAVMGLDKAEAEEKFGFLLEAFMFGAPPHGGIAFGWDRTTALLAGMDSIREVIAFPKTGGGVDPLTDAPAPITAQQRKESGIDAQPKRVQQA

[4] = biological target: AMP-activated protein kinase, AMPK (Homo sapiens) (UniProt P54646+O43741+P54619+Q9UGJ0+Q9Y478+Q13131+Q9UGI9); experiment: AMP-dependent Kinase enzyme assay. An in vitro enzyme assay that detects ADP turnover that is directly proportional to AMPK activity. This uses naive AMPK that is activated during the assay with MK-8722; type: functional; details: 30 µM
[5] = biological target: Sialic acid-binding Ig-like lectin 9 (Homo sapiens) (UniProt Q9Y336); experiment: Hs-Siglec9 ALPHAscreen SOP 20170721; details: 10 µM
Trypanosoma cruzi = experiment: Trypanosoma cruzi phosphomannomutase and mannose-1-phosphate guanylyltransferase assay; type: functional; details: 10 µM
[6] = biological target: T3, Arginase-2, mitochondrial (Homo sapiens) (UniProt P78540); experiment: in vitro enzyme assay to detect the production of urea directly proportional to the activity of Arginase II; type: functional; details: 33.3 µM; also: in the data most compounds retested in dose-response had high values
T3 sequence (whole entry): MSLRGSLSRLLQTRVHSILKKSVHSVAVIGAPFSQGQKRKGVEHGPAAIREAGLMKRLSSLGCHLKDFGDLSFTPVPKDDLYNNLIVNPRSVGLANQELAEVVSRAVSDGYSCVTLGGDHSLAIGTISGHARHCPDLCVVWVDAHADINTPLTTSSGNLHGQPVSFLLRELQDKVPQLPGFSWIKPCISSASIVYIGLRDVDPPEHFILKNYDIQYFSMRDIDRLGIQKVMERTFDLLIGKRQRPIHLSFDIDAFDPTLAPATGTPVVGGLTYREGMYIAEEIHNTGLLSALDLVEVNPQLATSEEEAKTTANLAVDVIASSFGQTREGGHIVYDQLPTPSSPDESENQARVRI

[7] = biological target: T4, Proteasome subunit beta (Trypanosoma cruzi) (UniProt O96673); experiment: Trypanosoma cruzi proteasome chymotrypsin-like activity (TcProtChymo) assay.; also: in the data most compounds retested in dose-response had high values; type: functional; details: 9.37 µM
T4 sequence (whole entry): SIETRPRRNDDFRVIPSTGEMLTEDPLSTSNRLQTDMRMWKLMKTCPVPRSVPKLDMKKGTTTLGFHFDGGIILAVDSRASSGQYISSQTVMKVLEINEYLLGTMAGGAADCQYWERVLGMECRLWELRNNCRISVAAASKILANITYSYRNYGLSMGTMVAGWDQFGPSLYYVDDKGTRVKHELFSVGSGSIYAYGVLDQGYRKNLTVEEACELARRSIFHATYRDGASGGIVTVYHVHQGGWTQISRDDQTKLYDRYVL

Homo sapiens = species: Homo sapiens; experiment: To identify inhibition of the IFN signalling (Jak-Stat) pathway via expression of an eGFP reporter gene under the control of an IFN-stimulated response element (ISRE) containing MxA promoter.; type: functional; details: 30 µM
[8] = biological target: Shiga toxin 2 (Escherichia coli O157:H7) (UniProt P09385+P09386); experiment: E. coli 0.157:H7 Shiga Toxin SOP - stx2 screening assay; type: functional; details: 30 µM
[9] = biological target: T5, Tyrosyl-tRNA synthetase, putative (Trypanosoma cruzi (strain CL Brener)) (UniProt Q4DSP6); experiment: Trypanosoma cruzi tyrosyl tRNA synthetase (TcYRS) _High Tyrosine SOP; type: functional; details: 30 µM; also: in the data most compounds retested in dose-response had high values
T5 sequence (whole entry): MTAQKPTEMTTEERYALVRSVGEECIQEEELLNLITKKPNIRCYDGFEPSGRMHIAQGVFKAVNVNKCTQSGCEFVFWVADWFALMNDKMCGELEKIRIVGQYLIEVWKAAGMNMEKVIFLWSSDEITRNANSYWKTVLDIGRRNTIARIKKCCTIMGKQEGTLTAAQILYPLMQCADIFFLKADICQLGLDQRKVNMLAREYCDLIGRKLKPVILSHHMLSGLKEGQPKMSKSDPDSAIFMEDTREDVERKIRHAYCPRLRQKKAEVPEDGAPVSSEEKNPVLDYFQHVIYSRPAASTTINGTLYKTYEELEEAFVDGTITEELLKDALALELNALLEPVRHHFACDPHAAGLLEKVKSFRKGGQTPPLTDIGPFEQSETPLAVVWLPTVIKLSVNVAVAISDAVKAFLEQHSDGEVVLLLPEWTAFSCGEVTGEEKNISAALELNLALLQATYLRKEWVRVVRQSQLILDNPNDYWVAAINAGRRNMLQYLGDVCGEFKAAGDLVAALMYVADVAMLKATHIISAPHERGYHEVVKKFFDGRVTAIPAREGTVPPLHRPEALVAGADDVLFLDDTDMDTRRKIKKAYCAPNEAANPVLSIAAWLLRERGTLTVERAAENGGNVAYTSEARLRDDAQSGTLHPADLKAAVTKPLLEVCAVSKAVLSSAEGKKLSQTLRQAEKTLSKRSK

[10] = biological target: T5, Tyrosyl-tRNA synthetase, putative (Trypanosoma cruzi (strain CL Brener)); experiment: Trypanosoma cruzi tyrosyl tRNA synthetase (TcYRS) SOP; type: functional; details: 30 µM
[11] = biological target: Chromo domain-containing protein 1 (Saccharomyces cerevisiae (strain ATCC 204508 / S288c) (Baker's yeast)) (UniProt P32657); experiment: ScCHD-1 Enzyme Inhibition Assay; type: functional; details: 30 µM; also: in the data most compounds retested in dose-response had high values
Chain of Chromo domain-containing protein 1 (Saccharomyces cerevisiae (strain ATCC 204508 / S288c) (Baker's yeast)) (P32657 whole entry, the tested form may be a part): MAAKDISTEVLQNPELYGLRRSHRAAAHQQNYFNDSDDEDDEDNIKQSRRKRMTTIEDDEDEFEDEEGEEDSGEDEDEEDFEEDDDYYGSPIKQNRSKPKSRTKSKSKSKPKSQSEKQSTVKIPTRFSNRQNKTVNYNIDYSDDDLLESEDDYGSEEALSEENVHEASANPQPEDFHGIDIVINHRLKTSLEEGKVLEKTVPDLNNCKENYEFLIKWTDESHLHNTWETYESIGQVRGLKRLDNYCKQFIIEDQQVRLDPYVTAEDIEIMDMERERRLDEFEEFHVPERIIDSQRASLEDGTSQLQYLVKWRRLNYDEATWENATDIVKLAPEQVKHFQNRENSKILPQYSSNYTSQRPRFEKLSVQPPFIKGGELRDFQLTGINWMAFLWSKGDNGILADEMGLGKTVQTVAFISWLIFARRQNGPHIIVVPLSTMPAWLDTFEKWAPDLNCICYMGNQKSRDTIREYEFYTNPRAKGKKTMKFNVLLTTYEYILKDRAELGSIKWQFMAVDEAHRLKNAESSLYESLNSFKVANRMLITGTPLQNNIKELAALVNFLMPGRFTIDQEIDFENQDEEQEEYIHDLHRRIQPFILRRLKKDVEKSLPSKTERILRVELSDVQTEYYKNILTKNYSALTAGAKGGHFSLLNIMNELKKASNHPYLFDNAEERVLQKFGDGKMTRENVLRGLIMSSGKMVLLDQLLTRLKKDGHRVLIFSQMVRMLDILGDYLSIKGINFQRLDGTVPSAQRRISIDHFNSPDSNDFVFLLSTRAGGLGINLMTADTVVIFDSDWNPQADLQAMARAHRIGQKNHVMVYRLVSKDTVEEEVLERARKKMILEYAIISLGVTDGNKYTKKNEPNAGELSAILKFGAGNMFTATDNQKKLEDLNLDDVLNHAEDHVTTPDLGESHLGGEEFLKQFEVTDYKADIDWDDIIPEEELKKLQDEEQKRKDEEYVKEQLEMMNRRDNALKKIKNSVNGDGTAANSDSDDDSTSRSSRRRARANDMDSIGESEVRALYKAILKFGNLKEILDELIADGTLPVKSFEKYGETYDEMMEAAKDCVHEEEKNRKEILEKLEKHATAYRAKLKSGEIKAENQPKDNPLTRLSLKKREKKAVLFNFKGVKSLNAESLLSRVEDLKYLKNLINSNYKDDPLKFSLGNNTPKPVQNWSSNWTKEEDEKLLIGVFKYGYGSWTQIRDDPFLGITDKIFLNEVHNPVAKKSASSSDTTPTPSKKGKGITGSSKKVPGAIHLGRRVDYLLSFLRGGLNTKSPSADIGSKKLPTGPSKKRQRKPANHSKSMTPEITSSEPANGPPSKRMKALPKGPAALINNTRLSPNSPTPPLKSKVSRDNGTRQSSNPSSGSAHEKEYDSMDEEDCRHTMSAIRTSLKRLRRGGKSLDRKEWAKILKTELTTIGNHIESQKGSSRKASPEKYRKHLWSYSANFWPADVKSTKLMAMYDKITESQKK

Chain of Protein translocase subunit SecA (Escherichia coli (strain K12)) (P10408 whole entry): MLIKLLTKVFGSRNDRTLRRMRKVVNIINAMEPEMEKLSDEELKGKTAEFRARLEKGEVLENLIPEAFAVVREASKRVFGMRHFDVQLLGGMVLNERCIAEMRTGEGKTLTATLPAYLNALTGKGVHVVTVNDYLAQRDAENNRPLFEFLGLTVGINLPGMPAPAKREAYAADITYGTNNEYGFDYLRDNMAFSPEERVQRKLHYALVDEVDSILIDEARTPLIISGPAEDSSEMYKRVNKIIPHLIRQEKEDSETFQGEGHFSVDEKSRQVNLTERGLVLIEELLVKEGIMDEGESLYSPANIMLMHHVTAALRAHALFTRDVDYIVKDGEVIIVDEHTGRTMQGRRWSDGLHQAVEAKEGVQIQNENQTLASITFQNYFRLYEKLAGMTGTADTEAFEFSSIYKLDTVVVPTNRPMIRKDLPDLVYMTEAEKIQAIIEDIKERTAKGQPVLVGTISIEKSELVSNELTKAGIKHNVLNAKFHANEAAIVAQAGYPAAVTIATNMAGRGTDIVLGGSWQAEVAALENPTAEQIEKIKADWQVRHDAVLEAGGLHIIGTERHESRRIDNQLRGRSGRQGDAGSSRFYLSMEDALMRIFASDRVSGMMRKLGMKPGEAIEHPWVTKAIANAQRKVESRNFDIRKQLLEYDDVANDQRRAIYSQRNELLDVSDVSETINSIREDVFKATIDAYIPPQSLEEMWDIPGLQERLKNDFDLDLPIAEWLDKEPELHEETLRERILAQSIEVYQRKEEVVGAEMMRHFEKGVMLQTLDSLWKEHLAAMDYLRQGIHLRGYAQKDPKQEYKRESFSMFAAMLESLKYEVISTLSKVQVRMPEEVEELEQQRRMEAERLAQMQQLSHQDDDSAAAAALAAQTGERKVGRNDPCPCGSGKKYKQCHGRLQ
Chain of Sialic acid-binding Ig-like lectin 9 (Homo sapiens) (Q9Y336 whole entry): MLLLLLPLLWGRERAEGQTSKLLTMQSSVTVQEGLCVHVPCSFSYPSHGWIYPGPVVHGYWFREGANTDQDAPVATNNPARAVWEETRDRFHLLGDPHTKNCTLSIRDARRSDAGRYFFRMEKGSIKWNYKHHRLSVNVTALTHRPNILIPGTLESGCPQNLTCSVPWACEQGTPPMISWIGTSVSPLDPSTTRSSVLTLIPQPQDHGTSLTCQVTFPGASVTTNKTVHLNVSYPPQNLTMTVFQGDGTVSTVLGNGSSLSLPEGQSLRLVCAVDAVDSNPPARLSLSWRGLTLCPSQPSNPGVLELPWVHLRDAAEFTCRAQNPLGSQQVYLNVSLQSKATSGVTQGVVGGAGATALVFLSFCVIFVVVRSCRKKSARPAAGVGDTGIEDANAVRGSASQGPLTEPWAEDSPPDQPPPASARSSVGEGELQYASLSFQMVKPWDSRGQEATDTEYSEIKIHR

c1cncc(OC[C@@H]2CC[C@H]3[C@H](CCN3Cc3cccs3)O2)c1
Percent Effect [1]: -2.2%
Percent Effect [2]: 5.33%
Percent Effect [3]: -2.1%
Percent Effect [4]: 4.9%
Percent Effect [5]: -3.46%
Percent Effect (Trypanosoma cruzi): -2.56%
Percent Effect [6]: 2.1%
Percent Effect [7]: -0.969%
Percent Effect (Homo sapiens): -0.872%
Percent Effect [8]: -5.68%
Percent Effect [9]: 2.13%
Percent Effect [10]: 8.97%
Percent Effect [11]: 2.16%

O[C@@]1(c2ccccn2)CC[C@H]2CN(Cc3cccc(Cl)c3Cl)C[C@H]21
Percent Effect [1]: -3.54%
Percent Effect [2]: 1.35%
Percent Effect [3]: -0.73%
Percent Effect [4]: 14.3%
Percent Effect [5]: -0.828%
Percent Effect (Trypanosoma cruzi): -3.95%
Percent Effect [6]: -1.62%
Percent Effect [7]: -0.468%
Percent Effect (Homo sapiens): 25.8%
Percent Effect [8]: 23.9%
Percent Effect [9]: 2.15%
Percent Effect [10]: 6.49%
Percent Effect [11]: -8.09%

COc1ccc(-c2n[nH]cc2C2SCC(=O)Nc3[nH]ncc32)cc1 (centres undefined)
Percent Effect [1]: -3.63%
Percent Effect [2]: 0%
Percent Effect [3]: 0.479%
Percent Effect [4]: 21.7%
Percent Effect [5]: 3.15%
Percent Effect (Trypanosoma cruzi): -3.41%
Percent Effect [6]: -17.8%
Percent Effect [7]: 14.9%
Percent Effect (Homo sapiens): 16.2%
Percent Effect [8]: -3.31%
Percent Effect [9]: 2.13%
Percent Effect [10]: 7.79%
Percent Effect [11]: 0.161%

O=C(NC[C@]12COC[C@H]1CN(Cc1cccnc1)C2)c1ccno1
Percent Effect [1]: 0.292%
Percent Effect [2]: 13.3%
Percent Effect [3]: 0.956%
Percent Effect [4]: 8.36%
Percent Effect [5]: -8.01%
Percent Effect (Trypanosoma cruzi): -4.13%
Percent Effect [6]: -0.233%
Percent Effect [7]: 2.73%
Percent Effect (Homo sapiens): -4.47%
Percent Effect [8]: -10.4%
Percent Effect [9]: 9.57%
Percent Effect [10]: 19.2%
Percent Effect [11]: -7.79%

Cc1noc(C)c1CN1CC[C@H]2C[C@@H](c3nccs3)O[C@@H]2C1
Percent Effect [1]: -4.73%
Percent Effect [2]: 5.41%
Percent Effect [3]: 3.41%
Percent Effect [4]: 3.53%
Percent Effect [5]: 1.06%
Percent Effect (Trypanosoma cruzi): 0.88%
Percent Effect [6]: 0.319%
Percent Effect [7]: 18.1%
Percent Effect (Homo sapiens): 4.79%
Percent Effect [8]: 11.3%
Percent Effect [9]: 1.08%
Percent Effect [10]: 7.69%
Percent Effect [11]: -0.345%

O=C(C1CCC1)N1CCC2(CC1)OCCO2
Percent Effect [1]: -3.54%
Percent Effect [2]: -2.63%
Percent Effect [3]: -4.73%
Percent Effect [4]: 2.75%
Percent Effect [5]: 1.15%
Percent Effect (Trypanosoma cruzi): -1.85%
Percent Effect [6]: 7.1%
Percent Effect [7]: 6.04%
Percent Effect (Homo sapiens): 5.13%
Percent Effect [8]: -1.29%
Percent Effect [9]: 0%
Percent Effect [10]: 5.2%
Percent Effect [11]: -0.64%

CCN1CCC2(COCc3cnc(NCC4CC4)nc32)C1 (centres undefined)
Percent Effect [1]: 1.53%
Percent Effect [2]: 0%
Percent Effect [3]: 0.296%
Percent Effect [4]: -4.7%
Percent Effect [5]: 2.85%
Percent Effect (Trypanosoma cruzi): 5.95%
Percent Effect [6]: -2%
Percent Effect [7]: 3.68%
Percent Effect (Homo sapiens): 18.1%
Percent Effect [8]: -28.9%
Percent Effect [9]: 0%
Percent Effect [10]: 8.64%
Percent Effect [11]: -0.871%

Cc1cccc(CN2CC[C@@H]3[C@@H]2CCN3C(=O)c2ccno2)n1
Percent Effect [1]: -0.832%
Percent Effect [2]: -2.7%
Percent Effect [3]: 3.7%
Percent Effect [4]: -8.15%
Percent Effect [5]: -3.73%
Percent Effect (Trypanosoma cruzi): 6.84%
Percent Effect [6]: -1.67%
Percent Effect [7]: 12.1%
Percent Effect (Homo sapiens): -11.7%
Percent Effect [8]: -15.7%
Percent Effect [9]: -13.9%
Percent Effect [10]: 1.22%
Percent Effect [11]: 94%

CCn1ccnc1CN1CCCN(C(=O)Cc2ccc(C)nc2)CC1
Percent Effect [1]: -2.41%
Percent Effect [2]: 5.2%
Percent Effect [3]: 1.82%
Percent Effect [4]: 5.72%
Percent Effect [5]: 3.18%
Percent Effect (Trypanosoma cruzi): 2.45%
Percent Effect [6]: 3.16%
Percent Effect [7]: 10.4%
Percent Effect (Homo sapiens): -0.845%
Percent Effect [8]: 6.49%
Percent Effect [9]: -0.952%
Percent Effect [10]: 0%
Percent Effect [11]: -16.3%

COCC(=O)NC1CC2(CCN(CCF)CC2)Oc2ccccc21 (centres undefined)
Percent Effect [1]: -7.73%
Percent Effect [2]: 1.3%
Percent Effect [3]: -6.51%
Percent Effect [5]: -0.183%
Percent Effect (Trypanosoma cruzi): -2.63%
Percent Effect [6]: 1.37%
Percent Effect [7]: 8.67%
Percent Effect (Homo sapiens): 16.2%
Percent Effect [8]: 6.84%
Percent Effect [9]: 0%
Percent Effect [10]: -2.5%
Percent Effect [11]: -22.9%
